Consider 40 sequences from the OligoGym collection.
Note: reference of the scale not given here.

The first assay concerns the target CTSH. Nature of the assay: pooled miR-30 sensor sort-seq; sequence = guide strand. The following applies: shRNA.
As to AAGGACAGCATCTTTCCGGTTG, the sensor-assay potency score (higher = more potent) is 0.018.

TACATCCTTGACAAAGCCGATG: the sensor-assay potency score (higher = more potent) was -1.28.

As for TATATGTGGAAAGTAGCCCTTC, the sensor-assay potency score (higher = more potent) is 0.309.

Regarding TGTGATGTTGGCTACATCCTTG, the sensor-assay potency score (higher = more potent) is -0.0306.

As for TTACGGTGCTTAGACATCCATG, the sensor-assay potency score (higher = more potent) is -1.04.

As for TTGTTGTACAGGATATACTCGA, the sensor-assay potency score (higher = more potent) amounted to 0.136.

TTCAGTGCCATTTTAAATGTGT showed a sensor-assay potency score (higher = more potent) of 0.219.

For the sequence TTTATCTGGAGTTTTATGGCAG, the sensor-assay potency score (higher = more potent) was -0.245.

With TTCTATACATCATGAAGTCCTG, the sensor-assay potency score (higher = more potent) is -0.782.

Consider TTATCTGGAGTTTTATGGCAGG, for which the sensor-assay potency score (higher = more potent) was -0.729.

TCTATACATCATGAAGTCCTGA registered a sensor-assay potency score (higher = more potent) of 0.44.

The next assay concerns the target CUZD1. The assay is described as above. The following applies: shRNA.
For TTTGCTTATAATAACTCTCATC, the sensor-assay potency score (higher = more potent) was -0.82.

In turn, TTTAGTTGCAAGTTATTCCCAT had a sensor-assay potency score (higher = more potent) of 0.389.

As to TTTGTATTACATCATCTTCTGT, the sensor-assay potency score (higher = more potent) is -0.716.

For TTGATTAGGTCGTAGGTTGGAG, the sensor-assay potency score (higher = more potent) came to 0.0207.

For TTTGACTTTGTATTACATCATC, the sensor-assay potency score (higher = more potent) was -1.5.

Sequence AAATACAGGAACATAGTCGTTT had a sensor-assay potency score (higher = more potent) of 0.0357.

As to TTACACTGCAGATACACAGAGC, the sensor-assay potency score (higher = more potent) is -0.444.

On to TTCTGATTGTACCACATCCATT, for which the sensor-assay potency score (higher = more potent) is -1.82.

Take TATATGAAGAAATGTCTCGTTT: the sensor-assay potency score (higher = more potent) was -0.417.

Take TTGAAGTTTAGTTTTATCTTGT: the sensor-assay potency score (higher = more potent) turned out to be 0.539.

As to TATCTTGTAATCTTTCTCCACT, the sensor-assay potency score (higher = more potent) was -0.514.

For the sequence TTGTATTACATCATCTTCTGTT, the sensor-assay potency score (higher = more potent) was found to be 0.486.

In another assay the target is CWF19L2. The description is as above. To be noted: shRNA.
TTGCAGTATCTGTTGTAGCATA: the sensor-assay potency score (higher = more potent) is -0.923.

Turning to TTAGCCAGCTTAATCCACCATC, the sensor-assay potency score (higher = more potent) came out at 0.0576.

As for TTTACTAAGTCTGATTCTCTAC, the sensor-assay potency score (higher = more potent) was -0.315.

TTAGATTCTCTTCTACACGTTT: the sensor-assay potency score (higher = more potent) was -0.587.

TAATCTTTCTTCACTGTTCTTG came in with a sensor-assay potency score (higher = more potent) of 0.0595.

Consider TTAGTAATCGATGACACACTAC, for which the sensor-assay potency score (higher = more potent) is -0.494.

TTTCTTGACAATTTTGTGCTTT: the sensor-assay potency score (higher = more potent) came out at 0.803.

TTCTACTTTGTTTCTCAGCTTG: the sensor-assay potency score (higher = more potent) worked out at 0.279.

Turning to TTGTTTCTCAGCTTGTTCCTTC, the sensor-assay potency score (higher = more potent) was determined as 0.329.

Take TGTTGTAGCATATCTATCCCTT: the sensor-assay potency score (higher = more potent) was -0.316.

As for TAATCCACCATCTTCTACCACT, the sensor-assay potency score (higher = more potent) was -1.06.

For TAAATTAACTGAACAATTCGGA, the sensor-assay potency score (higher = more potent) is 0.661.

For a further assay, the target named is CXCL1. Described as above. To be noted: shRNA.
For TCGATGATTTTCTTAACTATGG, the sensor-assay potency score (higher = more potent) is -1.57.

Consider TTGAGGCAAGCTTTCCGCCCAT, for which the sensor-assay potency score (higher = more potent) was -0.645.

As to ATGATTTTCTTAACTATGGGGG, the sensor-assay potency score (higher = more potent) is -0.365.

Consider TTCCGCCCATTCTTGAGTGTGG, for which the sensor-assay potency score (higher = more potent) was -0.98.

For TTAACTATGGGGGATGCAGGAT, the sensor-assay potency score (higher = more potent) was -1.04.
